biological target: cAMP-dependent protein kinase catalytic subunit alpha (Homo sapiens) (UniProt P17612); settings: at 1 µM;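 further: mean percent inhibition of PKA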

Q: How did the inhibition turn out when `CN(C)CCCn1c(-c2nonc2N)nc2cnccc21` was run?
A: 3.18%

Q: `CN(c1ccc(NC(=O)Nc2ccc(OC(F)(F)F)cc2)cc1)c1ccnc(Nc2cccc(S(N)(=O)=O)c2)n1` was tested. Which inhibition did it give?
A: 2.04%

Q: For `O=C(Nc1ccc(Oc2ccc3[nH]c(NC(=O)c4ccco4)nc3c2)cc1)Nc1cc(C(F)(F)F)ccc1F`, which inhibition is on record?
A: 0.09%

Q: How did the inhibition turn out when `c1ccc(Cc2nc3ccc(Nc4ncnc5ccccc45)cc3[nH]2)cc1` was run?
A: 2.76%

Q: `C[C@@H](Oc1cc(-n2cnc3ccc(OCC4CCN(C)CC4)cc32)sc1C(N)=O)c1ccccc1C(F)(F)F` was tested. Which inhibition did it give?
A: 1.15%

Q: Which inhibition does the source give for `Nc1nccc(-c2c(-c3ccc(F)cc3)nn3cc(C(F)(F)F)ccc23)n1` here?
A: 2.17%

Q: Which inhibition does the source give for `NC(=O)c1cccc(Nc2nccc(Nc3cccc(F)c3)n2)c1` here?
A: 0.76%

Q: Which inhibition does the source give for `Nc1nccc(C#Cc2cncnc2Nc2ccc(OCc3cccc(F)c3)c(Cl)c2)n1` here?
A: 2.74%

Q: For `NC(=O)c1sc(-n2cnc3ccccc32)cc1OCc1ccccc1Br`, which inhibition is on record?
A: 4.48%

Q: With `CN(C)c1cc2c(Nc3ccc4c(cnn4Cc4ccccc4)c3)ncnc2cn1` as the compound, how does the inhibition read?
A: 1.92%

Q: `NS(=O)(=O)c1ccc(-c2cc3ccncc3cc2OCc2ccccc2)cc1` was tested. Which inhibition did it give?
A: 0.52%

Q: `Nc1ccc(C#Cc2cncnc2Nc2ccc(OCc3cccc(F)c3)c(Cl)c2)cc1` was tested. Which inhibition did it give?
A: 2.77%

Q: Which inhibition does the source give for `FC(F)(F)c1ccc(-c2nn3ncccc3c2-c2ccnc(Nc3ccc4c(c3)OCCO4)n2)cc1` here?
A: 6.96%

Q: With `Cc1cc(-c2ccccn2)cc(C)c1/C=C/c1cncc(-c2nn[nH]n2)c1` as the compound, how does the inhibition read?
A: 1.8%

Q: How did the inhibition turn out when `CCn1c(-c2nonc2N)nc2c(C#CC(C)(C)O)nc(OCCNC)cc21` was run?
A: 49.2%

Q: Which inhibition does the source give for `Oc1cccc(-c2nc(-c3ccccc3)[nH]c2-c2ccncc2)c1` here?
A: 6.88%

Q: `C[C@@H](Oc1cc(-n2cnc3ccc(OC[C@@H](O)CO)cc32)sc1C(N)=O)c1ccccc1Cl` was tested. Which inhibition did it give?
A: -0.61%

Q: How did the inhibition turn out when `OCc1ccc(-c2nc(-c3ccccn3)c(-c3ccc4c(c3)OCO4)[nH]2)cc1` was run?
A: 1.95%

Q: With `Cc1ccc(NC(=O)CC2CC2)cc1-c1ccc(C(=O)NCC2CC2)cc1` as the compound, how does the inhibition read?
A: 0.41%

Q: `COc1ccc(-c2nn3ncccc3c2-c2ccnc(Nc3cccc(C(F)(F)F)c3)n2)cc1` was tested. Which inhibition did it give?
A: 2.61%

Q: For `Cc1ccc2c(c1)/C(=N/Nc1ccc(S(N)(=O)=O)cc1)C(=O)N2`, which inhibition is on record?
A: 1.28%

Q: Which inhibition does the source give for `COc1cc(/C=N/Nc2ncnc3c2cnn3C(C)C)ccc1O` here?
A: 3.87%

Q: With `NS(=O)(=O)c1ccc(NC=C2C(=O)Nc3ccc4ncsc4c32)cc1` as the compound, how does the inhibition read?
A: 11.8%

Q: Which inhibition does the source give for `COc1cc(Nc2nccc(-c3cnn4ncccc34)n2)cc(OC)c1` here?
A: 10.7%

Q: How did the inhibition turn out when `CCS(=O)(=O)c1ccc(OC)c(Nc2nccc(N(C)c3ccc4c(C)n[nH]c4c3)n2)c1` was run?
A: 0.84%

Q: With `Cc1ccc(Nc2ccnc(Nc3cccc(C(N)=O)c3)n2)cc1O` as the compound, how does the inhibition read?
A: -0.05%

Q: How did the inhibition turn out when `CS(=O)(=O)Nc1cccc(-c2ccc3c(NC(=O)C4CC4)n[nH]c3c2)c1` was run?
A: 1.02%

Q: Which inhibition does the source give for `NS(=O)(=O)c1ccc(Nc2cc(-c3cccc(O)c3)n[nH]2)cc1` here?
A: 2.6%

Q: `COC(=O)c1cncc(/C=C/c2c(C)cc(O)cc2C)c1` was tested. Which inhibition did it give?
A: 2.3%

Q: How did the inhibition turn out when `COc1cc2ncnc(Nc3ccc(C)c(O)c3)c2cc1OC` was run?
A: 3.17%

Q: `COC(=O)Nc1nc2cc(Oc3ccc(NC(=O)Nc4cccc(Br)c4)cc3)ccc2[nH]1` was tested. Which inhibition did it give?
A: 1.19%

Q: How did the inhibition turn out when `[O-][S+]1CCN(Cc2ccc(-c3ccc4ncnc(Nc5ccc(OCc6ccccc6)c(Cl)c5)c4c3)o2)CC1` was run?
A: 7.99%

Q: Which inhibition does the source give for `COc1cc2ncn(-c3cc(OCc4ccccc4S(C)(=O)=O)c(C#N)s3)c2cc1OC` here?
A: 3.77%

biological target: Protein kinase C alpha type (Homo sapiens) (UniProt P17252); settings: at 0.1 µM;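 further: each value is the mean percent inhibition of PKC-alpha kinase activity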

Q: With `CN(C)CCCn1c(-c2nonc2N)nc2cnccc21` as the compound, how does the inhibition read?
A: 0.8%

Q: With `CN(c1ccc(NC(=O)Nc2ccc(OC(F)(F)F)cc2)cc1)c1ccnc(Nc2cccc(S(N)(=O)=O)c2)n1` as the compound, how does the inhibition read?
A: 0.02%

Q: With `O=C(Nc1ccc(Oc2ccc3[nH]c(NC(=O)c4ccco4)nc3c2)cc1)Nc1cc(C(F)(F)F)ccc1F` as the compound, how does the inhibition read?
A: -3.29%

Q: With `c1ccc(Cc2nc3ccc(Nc4ncnc5ccccc45)cc3[nH]2)cc1` as the compound, how does the inhibition read?
A: 1.22%

Q: With `C[C@@H](Oc1cc(-n2cnc3ccc(OCC4CCN(C)CC4)cc32)sc1C(N)=O)c1ccccc1C(F)(F)F` as the compound, how does the inhibition read?
A: 0.1%

Q: With `Nc1nccc(-c2c(-c3ccc(F)cc3)nn3cc(C(F)(F)F)ccc23)n1` as the compound, how does the inhibition read?
A: 0.05%

Q: With `NC(=O)c1cccc(Nc2nccc(Nc3cccc(F)c3)n2)c1` as the compound, how does the inhibition read?
A: 0.15%

Q: With `Nc1nccc(C#Cc2cncnc2Nc2ccc(OCc3cccc(F)c3)c(Cl)c2)n1` as the compound, how does the inhibition read?
A: 1.36%

Q: With `NC(=O)c1sc(-n2cnc3ccccc32)cc1OCc1ccccc1Br` as the compound, how does the inhibition read?
A: 1.58%

Q: Which inhibition does the source give for `CN(C)c1cc2c(Nc3ccc4c(cnn4Cc4ccccc4)c3)ncnc2cn1` here?
A: -0.01%

Q: For `NS(=O)(=O)c1ccc(-c2cc3ccncc3cc2OCc2ccccc2)cc1`, which inhibition is on record?
A: 0.12%

Q: How did the inhibition turn out when `Nc1ccc(C#Cc2cncnc2Nc2ccc(OCc3cccc(F)c3)c(Cl)c2)cc1` was run?
A: 0.42%

Q: Which inhibition does the source give for `FC(F)(F)c1ccc(-c2nn3ncccc3c2-c2ccnc(Nc3ccc4c(c3)OCCO4)n2)cc1` here?
A: 0.99%

Q: `Cc1cc(-c2ccccn2)cc(C)c1/C=C/c1cncc(-c2nn[nH]n2)c1` was tested. Which inhibition did it give?
A: 0.99%

Q: For `CCn1c(-c2nonc2N)nc2c(C#CC(C)(C)O)nc(OCCNC)cc21`, which inhibition is on record?
A: 0.49%

Q: `Oc1cccc(-c2nc(-c3ccccc3)[nH]c2-c2ccncc2)c1` was tested. Which inhibition did it give?
A: 0.69%

Q: Which inhibition does the source give for `C[C@@H](Oc1cc(-n2cnc3ccc(OC[C@@H](O)CO)cc32)sc1C(N)=O)c1ccccc1Cl` here?
A: -0.25%

Q: `OCc1ccc(-c2nc(-c3ccccn3)c(-c3ccc4c(c3)OCO4)[nH]2)cc1` was tested. Which inhibition did it give?
A: 1.27%

Q: For `Cc1ccc(NC(=O)CC2CC2)cc1-c1ccc(C(=O)NCC2CC2)cc1`, which inhibition is on record?
A: 0.78%

Q: How did the inhibition turn out when `COc1ccc(-c2nn3ncccc3c2-c2ccnc(Nc3cccc(C(F)(F)F)c3)n2)cc1` was run?
A: 0.27%

Q: `Cc1ccc2c(c1)/C(=N/Nc1ccc(S(N)(=O)=O)cc1)C(=O)N2` was tested. Which inhibition did it give?
A: 0.13%

Q: `COc1cc(/C=N/Nc2ncnc3c2cnn3C(C)C)ccc1O` was tested. Which inhibition did it give?
A: 0.6%

Q: `NS(=O)(=O)c1ccc(NC=C2C(=O)Nc3ccc4ncsc4c32)cc1` was tested. Which inhibition did it give?
A: 1.14%

Q: Which inhibition does the source give for `COc1cc(Nc2nccc(-c3cnn4ncccc34)n2)cc(OC)c1` here?
A: 12.4%

Q: For `CCS(=O)(=O)c1ccc(OC)c(Nc2nccc(N(C)c3ccc4c(C)n[nH]c4c3)n2)c1`, which inhibition is on record?
A: 0.55%

Q: For `Cc1ccc(Nc2ccnc(Nc3cccc(C(N)=O)c3)n2)cc1O`, which inhibition is on record?
A: -1.9%

Q: For `CS(=O)(=O)Nc1cccc(-c2ccc3c(NC(=O)C4CC4)n[nH]c3c2)c1`, which inhibition is on record?
A: 0.79%

Q: Which inhibition does the source give for `NS(=O)(=O)c1ccc(Nc2cc(-c3cccc(O)c3)n[nH]2)cc1` here?
A: 1.01%

Q: `COC(=O)c1cncc(/C=C/c2c(C)cc(O)cc2C)c1` was tested. Which inhibition did it give?
A: 0.98%

Q: `COc1cc2ncnc(Nc3ccc(C)c(O)c3)c2cc1OC` was tested. Which inhibition did it give?
A: 1.06%

Q: How did the inhibition turn out when `COC(=O)Nc1nc2cc(Oc3ccc(NC(=O)Nc4cccc(Br)c4)cc3)ccc2[nH]1` was run?
A: 1.04%

Q: `[O-][S+]1CCN(Cc2ccc(-c3ccc4ncnc(Nc5ccc(OCc6ccccc6)c(Cl)c5)c4c3)o2)CC1` was tested. Which inhibition did it give?
A: 0.05%

Q: For `COc1cc2ncn(-c3cc(OCc4ccccc4S(C)(=O)=O)c(C#N)s3)c2cc1OC`, which inhibition is on record?
A: 1.33%

Source: ChEMBL document CHEMBL1961873, “Compounds: GSK PKIS; Assays: Nanosyn kinase panel” (2012)
